About 83,000 compounds went through this panel and 20% of them were active in at least one assay; those are over-represented in the sample as a whole.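 Testing used 96-well plates and a 48-hour single-concentration exposure. Example: -40 means 40% of the starting cells died.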 Values without a mark were called inactive. Activity calls are given as the source filed them.
What follows are compounds tested on T-47D breast (assay: NCI-60 one-dose screen, 48 h (100 = growth as untreated, 0 = no growth, -100 = all killed)). Conditions: 10 µM unless noted.
Experimental: Growth inhibition of the T-47D human tumor cell line is measured as a screen for anti-cancer activity. Cells are grown in 96 well plates and exposed to the test compound for 48 hours. Compounds are tested at a single concentration, which is 10^-5 M for most compounds. The reported endpoint is percent growth (GI% or GIPRCNT), where numbers from 0 - 100% represent growth inhibition, and numbers from -100% - 0 represent cell death. For example, a value of 40 represents 60% growth inhibition. A value of 0 means no net growth occurred over the course of the experiment. A value of -40 indicates 40% of cells at the beginning of the experiment died by the end of the experiment. A value of -100 means all cells are dead at the end of the experiment.
NCI-60 Human Tumor Cell Lines Screen was performed using the standard one-dose NCI protocol, which is described in more detail at https://dtp.cancer.gov/discovery_development/nci-60/default.htm.
Compounds with GIPRCNT values below 10 were considered active. Activity score was based on GIPRCNT using the following formula: […]
Score is 0 for GIPRCNT values of 100 or above, 50 for GIPRCNT values of 0, and 100 for GIPRCNT values of -100.
Compound Nn1c(=O)c(=O)[nH]c2c(cnn2-c2ccccc2)c1=O has a growth of 108%.
Cc1ncc(C(=O)Nc2ccc(CN3CCN(C)CC3)c(C(F)(F)F)c2)cc1C#Cc1cnc(N)c2ncccc12 was tested, and the growth was 51.4%.
Compound CC/C(Cc1ccccc1)=C(\c1ccc(OCCCN(C)C)cc1)c1ccc(OC(=O)NCc2ccccc2)cc1 has a growth of 52.7%.
For Cc1ccc(Cl)cc1NC(=O)c1sc2nc3c(cc2c1N)C(=O)CCC3, the growth was 82.9%.
Cc1ccc(CNc2c3ccccc3nc3ccccc23)cc1 showed a growth of 25.1%.
COc1ccc(-c2nc3c(N)c(CO)cnc3s2)cc1 was tested, and the growth was 89.2%.
Cc1c2cccnc2c(C)c2c1c1cc(CO)ccc1n2C was tested, and the growth was 17%.
With CCN(CC)c1ccc(/C=N/NC(=O)Cc2ccc(Nc3ccnc(C(F)(F)F)c3)cc2)c(O)c1 the growth was 27.6%.
With CCCn1cnc2c(c1=N)C(c1ccc(F)cc1)c1sc3c(F)cccc3c1O2 (stereo not given) the growth was 53.9%.
With CNC1=CC(=O)c2c(C(=O)OC)c(C)[n+]([O-])c(C)c2C1=O the growth was 52.4%.
In the case of O=[N+]([O-])c1cc(NS(=O)(=O)c2ccccc2)ccc1NS(=O)(=O)c1ccccc1, the growth is reported as 104%.
Work on CNC(=O)c1cc(Oc2ccc3c(c2)sc2nc(-c4ccc(OC)cc4)cn23)ccn1 yielded a growth of 46.4%.
In the case of Cc1ccc(S(=O)(=O)Oc2ccc3sc4cccc(NCCN(C)C)c4c(=O)c3c2)cc1, the growth is reported as -69.8% (active).
Compound COc1ccc(C(=O)Cn2c(C(=O)c3ccc(Cl)cc3)nc3ccccc32)cc1 has a growth of 73.8%.
With Cc1ccc(-c2nc(/C=C3/C(=O)Nc4ccc(F)cc43)c3ccccn23)cc1 the growth was 100%.
For CC1=C(C(=O)Nc2ccccc2)C(c2ccc3c(c2)OCO3)NC(=S)N1 (stereo not given), the growth was 101%.
O=C(NC(Cc1nnc2n(Cc3ccccc3)c(=O)c3c4c(sc3n12)CCCC4)c1ccccc1)c1ccccc1 (stereo not given) showed a growth of 102%.
In the case of O=C(O)COc1ccc(Cl)c(Cl)c1, the growth is reported as 95.7%.
Compound CCCCNc1cc(-c2cn[nH]c2-c2cc(C)cc(OC)c2)nc(-c2cccnc2)n1 has a growth of 49.7%.
Compound O=S(=O)(Oc1ccc(Br)cc1)c1ccc(Cl)cc1 has a growth of 88.5%.
Cc1nc2ccccc2c(/C=C/c2ccccc2)c1C(=O)/C=C/c1ccccc1 was tested, and the growth was 15.6%.
In the case of C=C1C(=O)O[C@H]2[C@H]1CC/C(COC(=O)c1ccc(C(=O)O)s1)=C\CC[C@@]1(C)O[C@@H]21, the growth is reported as 43%.
CN(CCCNC(=O)Cc1ccc2ccc3cccc4ccc1c2c34)CCCNc1cc(-c2ccc3ccccc3c2)nc2ccccc12 was tested, and the growth was -67% (active).
Compound CCN1CCN(CC(=O)Nc2nc3ccc(NCc4ccc(F)cc4)cc3s2)CC1 has a growth of 86.8%.
Compound C=C1C(=O)O[C@H]2[C@H]1CC/C(COC(=O)/C=C\C(=O)NCc1ccc(Cn3c(=O)sn(CCCCC)c3=O)cc1)=C\CC[C@@]1(C)O[C@@H]21 has a growth of 71.7%.
With O=C1/C(=C\c2cccc3nccnc23)SC(=S)N1CCc1ccc(O)cc1 the growth was 82.5%.
CN(C)c1ccc(/C=C(\C#N)c2cc3ccccc3[nH]2)cc1 was tested, and the growth was 36.1%.
For COc1ccc(-c2nc(-c3cn(C)c4ncccc34)cs2)cc1, the growth was -6.67% [100 µM] (active).
CCCCNc1nnc2n(Cc3ccccc3)c(=O)c3c4c(sc3n12)CCCC4 showed a growth of 43.2%.
CCN1C(=O)N(CC)C2C1NN=c1s/c(=C\c3cnc(C)n3C)c(=O)n12 (stereo not given) gave a growth of 24.9%.
For COc1cc2c(cc1OCCCCN1CCN(C(=S)SCCC(C#N)(c3ccccc3)c3ccccc3)CC1)N=C[C@@H]1CCCN1C2=O, the growth was -13.3% (active).
Work on C/C(=N\O)c1ccc(NC(=O)CSc2nnc(-c3cc(-c4ccc(S(N)(=O)=O)cc4)nc4ccccc34)n2-c2ccccc2)cc1 yielded a growth of 36.6%.
For N=C(N)c1ccc(-c2ccc(-c3ccccc3)s2)cc1, the growth was 44.5%.
With CC(=C(c1ccc(OCCN2CCCCC2)cc1)c1ccc(OCCN2CCCCC2)cc1)c1ccc(Cl)cc1 the growth was -72.6% (active).
Cc1ccccc1Nc1cc(O)c2c(=O)cc(-c3ccccc3)oc2c1 gave a growth of 36.5%.
With COc1cc(Cl)c(C)cc1NC(=O)c1cc2ccccc2cc1O the growth was 11.5%.
In the case of NC(=O)c1cnc(Nc2cccc(N)c2)nc1NCCCNC(=O)C1CCC1, the growth is reported as 106%.
Cc1[nH]c(C2CC(c3ccc(C(F)(F)F)c(F)c3)=NN2c2ccccc2)c(C)c1C(=O)NCC(F)(F)F (stereo not given) gave a growth of 65.9%.
Cc1c2ccncc2c(C)c2c1c1cc(CO)ccc1n2C was tested, and the growth was -17.1% (active).
Compound O=C(Nc1ncc(Cc2ccccc2)s1)c1ccc2c(c1)OCCCO2 has a growth of 18.1%.
